According to PubChem BioAssay AID1159580 (chemical genetic matrix, 2015):
Hit rate of the full screen: of about 5,500 compounds, about 2,000 (36%) were called active. Not shown: some 18% with an inconclusive outcome. Cut-off read from the data, not from the text of the source: active = normalized growth mostly below about 0.91 (no sharp cut-off); inconclusive = no clear call, values can overlap the other calls; inactive = mostly above about 0.92. The list shows a part of the results.

Test: chemical genetic growth profiling, strain panel (AID 1159580);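 note: tested at 20 µM; growth read once vehicle control cultures reached saturation at 30 °C; 1 = growth at the plate median or of vehicle wells; lower values mean less growth of the strain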
Settings: S. cerevisiae deletion strains, growth OD

Measured: normalized growth

CC(=O)Oc1c(C)cccc1C(=O)O
inactive: locus YAL013W, strain DEP1, active compounds read low 1.01 | locus YAL021C, strain ccr4, active compounds read low 0.989 | locus YAL026C, strain drs2, active compounds read low 1.01 | locus YAL030W, strain snc1, active compounds read low 0.992 | locus YBL061C, strain skt5, active compounds read low 1.01 | locus YBR009C, strain hhf1, active compounds read low 1.01 | locus YBR021W, strain FUR4, active compounds read low 0.989 | locus YBR023C, strain chs3, active compounds read low 1 | locus YBR171W, strain sec66, active compounds read low 1.02 | locus YBR229C, strain ROT2, active compounds read low 0.988 | locus YBR231C, strain swc5, active compounds read low 1.02 | locus YBR279W, strain paf1, active compounds read low 1.01 | locus YCL011C, strain gbp2, active compounds read low 1.01 | locus YCL016C, strain dcc1, active compounds read low 0.998 | locus YCL029C, strain bik1, active compounds read low 1.01 | locus YCL061C, strain MRC1, active compounds read low 1.01 | locus YCL069W, strain vba3, active compounds read low 1.01 | locus YCR088W, strain abp1, active compounds read low 1.02 | locus YDL005C, strain med2, active compounds read low 1.02 | locus YDL035C, strain GPR1, active compounds read low 1.01 | locus YDL040C, strain nat1, active compounds read low 1 | locus YDL074C, strain BRE1, active compounds read low 1 | locus YDL101C, strain DUN1, active compounds read low 1.01 | locus YDL134C, strain PPH21, active compounds read low 1.01 | locus YDL185W, strain tfp1, active compounds read low 0.999 | locus YDL192W, strain arf1, active compounds read low 1.02 | locus YDR001C, strain nth1, active compounds read low 1.01 | locus YDR069C, strain doa4, active compounds read low 1.01 | locus YDR101C, strain arx1, active compounds read low 1.02 | locus YDR137W, strain rgp1, active compounds read low 0.985 | locus YDR150W, strain NUM1, active compounds read low 1.01 | locus YDR159W, strain sac3, active compounds read low 0.981 | locus YDR162C, strain NBP2, active compounds read low 1 | locus YDR195W, strain ref2 0.994 | locus YDR297W, strain sur2, active compounds read low 0.987 | locus YDR318W, strain mcm21, active compounds read low 1.02 | locus YDR334W, strain swr1, active compounds read low 1.01 | locus YDR335W, strain msn5, active compounds read low 0.989 | locus YDR388W, active compounds read low 1.01 | locus YDR392W, strain spt3, active compounds read low 0.957 | locus YDR502C, strain sam2, active compounds read low 1.02 | locus YEL003W, strain gim4, active compounds read low 1.03 | locus YEL037C, strain rad23, active compounds read low 1.02 | locus YEL061C, strain CIN8 (second series), active compounds read low 1.01 | locus YEL061C, strain CIN8, active compounds read low 0.995 | locus YER015W, strain faa2, active compounds read low 1.01 | locus YER016W, strain bim1, active compounds read low 0.984 | locus YER110C, active compounds read low 1.02 | locus YER111C, strain swi4, active compounds read low 1.02 | locus YER155C, strain BEM2 (second series), active compounds read low 1.01 | locus YER155C, strain BEM2, active compounds read low 1.01 | locus YER167W, strain BCK2, active compounds read low 1.01 | locus YFR010W, strain ubp6, active compounds read low 1.02 | locus YGL078C, strain dbp3, active compounds read low 1.01 | locus YGL086W, strain mad1, active compounds read low 1.01 | locus YGL167C, strain pmr1, active compounds read low 1.01 | locus YGL173C, strain kem1, active compounds read low 1.02 | locus YGL227W, strain vid30, active compounds read low 1.01 | locus YGL240W, strain doc1, active compounds read low 0.971 | locus YGL248W, strain PDE1, active compounds read low 1.01 | locus YGL253W, strain hxk2, active compounds read low 1.01 | locus YGR078C, strain PAC10, active compounds read low 1 | locus YGR135W, strain pre9, active compounds read low 1 | locus YGR229C, strain SMI1, active compounds read low 1.02 | locus YGR252W, strain gcn5, active compounds read low 1 | locus YHR013C, strain ard1, active compounds read low 1.01 | locus YHR027C, strain rpn1, active compounds read low 0.991 | locus YHR030C, strain SLT2, active compounds read low 1.01 | locus YHR079C, strain IRE1 (second series), active compounds read low 1 | locus YHR094C, strain hxt1, active compounds read low 1.01 | locus YHR129C, strain ARP1, active compounds read low 1.01 | locus YHR142W, strain chs7, active compounds read low 1.02 | locus YHR200W, strain rpn10, active compounds read low 1.02 | locus YIL066C, strain RNR3, active compounds read low 1.01 | locus YIL073C, strain SPO22, active compounds read low 1.05 | locus YIL125W, strain kgd1, active compounds read low 1.01 | locus YIR030C, strain dcg1, active compounds read low 1.01 | locus YJL092W, strain hpr5, active compounds read low 1.01 | locus YJL095W, strain BCK1 (second series), active compounds read low 0.977 | locus YJL095W, strain BCK1, active compounds read low 1.01 | locus YJL115W, strain asf1, active compounds read low 1.02 | locus YJL129C, strain trk1, active compounds read low 1.04 | locus YJL134W, strain LCB3, active compounds read low 1.01 | locus YJL154C, strain vps35, active compounds read low 1 | locus YJL164C, strain tpk1, active compounds read low 0.997 | locus YJL166W, strain qcr8, active compounds read low 1 | locus YJL168C, strain set2, active compounds read low 1.01 | locus YJL187C, strain SWE1 (second series), active compounds read low 1.01 | locus YJL187C, strain SWE1, active compounds read low 0.983
